PubChem BioAssay AID940 (Emory University Molecular Libraries Screening Center, 2007)
“And” between values parts separate entries of the source, which are not always exact repeats. Identical values can stand only once. Out of some 260,000 compounds screened, about 2,200 (0.85%) were called active.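 Rule for the calls: active = compounds whose cAMP rise, as percent of the full-agonist control response, exceeds 60; inactive = the rest.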 This excerpt belongs to a sample that is enriched for actives. A structure can be active in one record and inactive in another.

target: Prostaglandin E2 receptor EP2 subtype (Homo sapiens) (UniProt P43116); experiment: EP2 receptor modulators, cAMP readout, primary screen, cell-based, HTRF cAMP, PGE2 stimulation (AID 940); conditions: EP2-expressing cells, cAMP HTRF FRET, PGE2 co-stimulation; at 25 µM; stronger effect = higher value;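 note: rat C6 glioma line stably carrying human EP2 under a CMV promoter; the protocol text gives 20 µM as final concentration; 100% = response of wells given 1 µM PGE2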
Sequence (P43116 whole entry, looked up): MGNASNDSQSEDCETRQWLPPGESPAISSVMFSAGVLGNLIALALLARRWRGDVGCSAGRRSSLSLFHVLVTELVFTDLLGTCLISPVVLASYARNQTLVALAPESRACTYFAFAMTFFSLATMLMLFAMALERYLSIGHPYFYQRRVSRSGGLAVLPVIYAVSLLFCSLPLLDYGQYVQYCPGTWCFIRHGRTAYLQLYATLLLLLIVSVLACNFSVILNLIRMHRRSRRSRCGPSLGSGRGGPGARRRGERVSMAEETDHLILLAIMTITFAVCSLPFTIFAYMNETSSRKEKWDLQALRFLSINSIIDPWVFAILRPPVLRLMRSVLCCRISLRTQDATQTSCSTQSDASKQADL

SMILES | induction
Cc1cc2nc(C(F)(F)F)cc(-c3cccs3)n2n1 | 19.1% (inactive)
CCC(C)c1ccc(O)c(/C=N/O)c1 (stereo not given) | 4.26% (inactive)
Cc1cc(NC(=O)CSc2nnc3c4c5c(sc4nc(C(C)C)n23)CCCC5)no1 | 0.87% (inactive)
COc1ccc(C)cc1N(CC(=O)NC1CCCC1)C(=O)c1snc(C(N)=O)c1N | -63.9% (inactive)
C#CCSc1nnc(-c2sc3ccccc3c2Cl)o1 | 40.2% (inactive)
Cc1nn2c(c1-c1ccccc1)N=C(c1ccco1)CC2c1ccccc1 (stereo not given) | 83.8% (active)
CCn1c(SCC(=O)Nc2ccc(C)cc2C)nnc1C(C)C | -31.6% (inactive)
Cc1nn(CC(=O)NC2CCCC2)c(=O)c2cc3sccc3n12 | 1.55% (inactive)
CC1(C)CC2CC(C)(CN2c2ncnc3ccc(Br)cc23)C1 (stereo not given) | 70% (active)
Cc1cc(C)nc(SCCn2c(N3CCC(C)CC3)nc3c2c(=O)[nH]c(=O)n3C)n1 | 1.48% (inactive)
CCNc1nc(C)c([N+](=O)[O-])c(C)c1C#N | 68.9% (active)
Cc1ccc(-n2c(SCC(=O)Nc3ccc4c(c3)OCO4)nnc2-c2ccccn2)cc1 | 4.01% (inactive)
O=C(NCc1ccco1)c1cc2sccc2n1Cc1ccc(F)cc1 | 41.1% (inactive)
Cc1ccc2[nH]c(=O)c(CN(CCc3ccccc3)Cc3nnnn3C3CCCCC3)cc2c1 | 71.2% (active)
CC(=O)NCC(O)c1ccc([N+](=O)[O-])cc1 (stereo not given) | 1.39% (inactive)
COc1ccc(C2CC(c3cccs3)=NN2c2ccccc2)cc1 (stereo not given) | 21.6% (inactive)
O=c1[nH]c(CSc2ncc(-c3ccc(F)cc3)n2Cc2ccco2)nc2ccccc12 | 46.2% (inactive) and 68.4% (active)
CCn1c(SCC(=O)Nc2ccc(C(=O)OC)cc2)nnc1-c1cccnc1 | -7.67% (inactive)
CCOC(=O)c1c(N)nn(C(=O)c2ccccc2)c1-c1ccccc1 | 69.9% (active)
CCC(C)(C)c1ccc(OCC(=O)N(C)C)c(C(C)(C)CC)c1 | 76% (active)

SMILES | induction
COc1ccc(CN(Cc2cc3c(cc2OC)OCO3)CC2CCCO2)c(OC)c1 (stereo not given) | -3.15% (inactive)
CCOC(=O)c1nnn(-c2nonc2OC)c1-c1ccccc1 | 11.4% (inactive)
Cc1nc(NCCN)c(C#N)c2c1COC(C)(C)C2 | 14.1% (inactive)
CCOc1ccc(NC(=O)CSc2nc(C(C)C)nc3ccccc23)cc1 | 10.4% (inactive)
CCCC(=O)Nc1ccc(Cl)c(NC(=O)c2ccc(Br)o2)c1 | 6.2% (inactive)
CCC1(CC)Cc2ccccc2-c2nc3ccccc3c(=O)n21 | 22.9% (inactive)
CCOc1ccc2nc(Nc3nc(C)c(C(C)=O)c(C)n3)nc(C)c2c1 | -18.1% (inactive)
CCc1ccccc1NC(=O)Cc1cn(C)c2ccccc12 | 23.9% (inactive)
CCC(C)OC(=O)C(C)n1cnc2sc(C(=O)Nc3ccccc3OC)c(C)c2c1=O (stereo not given) | -16.1% (inactive)
CC1=CC(C)(C)N(C(=O)CSc2nnc(-c3ccccc3)o2)c2ccc(C)cc21 | 61.5% (active)
COc1ccccc1-c1ocnc1C(=O)Nc1ccc(N2CCC(C)CC2)c(C(N)=O)c1 | -7.54% (inactive)
CC1(C)CCC[C@@]2(C)C1[C@@H](O)C[C@]1(C)C2CC[C@@H]2[C@@]3(C)CC[C@H](C(C)(C)O)[C@@H]3CC[C@@]21C (stereo not given in full) | 16.7% (inactive)
CCOC(=O)C1CCN(C(=O)Nc2c[nH]c3ccc(OC)nc3c2=O)CC1 | -39.3% (inactive)
O=C(CN1CCCCCC1)N1c2ccccc2Sc2ccc(C(F)(F)F)cc21 | 41.5% (inactive)
COc1cc(CN2CCN(C(=O)c3cc(OC)c(OC)c(OC)c3)CC2)cc(OC)c1O | -32.7% (inactive)
Cc1ccccc1-c1n[nH]c(=S)n1/N=C/c1ccc(-c2ccccc2Br)o1 | 77% (active)
Cn1c(-c2ccc(F)cc2)cnc1SCC(=O)NCc1ccco1 | -17% (inactive) and -3.43% (inactive)
CC(=O)c1c(-c2ccccc2)c2ccccc2[nH]c1=O | 7.65% (inactive)
Cc1ccc(/C=N/NC(=O)CSc2ccccn2)o1 | -4.32% (inactive)
COc1ccc(CSc2nc(N3CCOCC3)c3c(c2C#N)CC(C)(C)OC3)cc1 | 37.4% (inactive)

SMILES | induction
CC(=O)c1ccc(S(=O)(=O)N2CCC(n3c(C)nc4cc(F)ccc43)CC2)cc1 | -40.5% (inactive)
c1cncc(-c2nnc3n2C2(CCCCC2)Cc2ccccc2-3)c1 | 16.9% (inactive)
S=C1Nc2cc(Cl)ccc2Sc2ccccc21 | 11.7% (inactive)
Cc1ccccc1CN1CCC(N2CCCCC2)CC1 | -20.6% (inactive)
Clc1ccc(C=Nc2ccc3c(c2)Cc2ccccc2-3)c(Cl)c1 | 6.77% (inactive)
O=C(Nc1nnc(SCC(=O)N2CCCCC2)s1)c1ccco1 | -9.97% (inactive)
Cc1nc2nc(N)ccc2c(C)c1C | -9.42% (inactive)
CCOC(=O)C1=C(c2ccccc2)NC(=S)NC1c1ccc(Cl)cc1 (stereo not given) | 47.1% (inactive)
O=C(CCSc1nc(-c2ccc3c(c2)OCO3)cc(C(F)(F)F)n1)NCc1ccncc1 | -33.7% (inactive)
O=c1oc2ccccc2n1CCCOc1cccc2ccccc12 | 74.5% (active)
COc1ccccc1NC(=O)Cn1nc(C)n2c(cc3occc32)c1=O | -27.1% (inactive)
COc1ccccc1NC(=S)N1CCC(NC(=O)C23CC4CC(CC(C4)C2)C3)CC1 | -21% (inactive) and -7.94% (inactive)
CCOC(=O)CNC(=O)CSc1nnnn1-c1cc(C)ccc1C | -4.73% (inactive)
COCCNc1nnc(-c2ccccn2)s1 | -12.4% (inactive)
Cc1cc(-c2cncnc2C2CCCN(CC(=O)Nc3cc(C)on3)C2)on1 (stereo not given) | 0.23% (inactive)
CCOC(=O)c1c(CN2CCOCC2)nc2ccc(Cl)cc2c1-c1ccccc1 | 22.7% (inactive)
CCOC(=O)C(C)n1nc(-c2ccccc2)c2ccccc2c1=O (stereo not given) | 49.3% (inactive)
COc1ccc(Cc2n[nH]c(=S)n2C)cc1 | 25.4% (inactive)
COc1ccc2cc(C#N)c(SCC(=O)Nc3ccccc3Br)nc2c1 | 66.9% (active)
COC(=O)[C@H]1CCc2ccccc2N1C(=O)C1CCC1 | -15.3% (inactive)
